Results taken from PubChem BioAssay.
The source made the active and inactive calls. Unless noted, how the calls were made is not given here.

Tests used:
[1] = HepG2 liver cancer cell viability effects, profiling panel, resazurin fluorescence, 24 h, PK04 Diversity Set (AID 1172); settings: higher = more signal
[2] = basal S. cerevisiae growth modulation, no modifier, primary screen, OD600, strain BY4716, 24 h, basal condition (AID 1173); settings: OD600, 24 h, higher = more signal, called active from +8 up or from −8 down
[3] = MM1S myeloma cell viability, profiling panel, resazurin fluorescence, basal, 24 h, PK04 Diversity Set (AID 1174); settings: higher = more signal, called active from +8 up or from −8 down;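 further: MM1S multiple myeloma cell line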
[4] = target: Dihydroorotate dehydrogenase (quinone), mitochondrial (Plasmodium falciparum (isolate 3D7)) (UniProt Q08210); assay: PfDHODH enzyme inhibitors, primary screen, biochemical, C-terminal His tag, absorbance 600 nm (AID 1175); settings: DCIP absorbance 600 nm, higher = more signal, called active from +8 up or from −8 down;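 further: recombinant parasite enzyme with a five histidine tag at its C terminus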
[5] = P. aeruginosa biofilm formation inhibitors, primary screen, strain PAO1, LB-PBS medium, absorbance 600 nm (AID 1176); settings: P. aeruginosa PAO1 growth/biofilm, A600, 12 h; higher = more signal
[6] = S. cerevisiae RM11-1a growth modifiers, primary screen, strain RM11-1a, OD600, basal, 24 h (AID 1177); settings: OD600, 24 h, higher = more signal, called active from +8 up or from −8 down;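 further: cultures grown under basal conditions with no added stressor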
[7] = E. coli acrAB mutant growth effects, primary screen, E. coli filamentation inducers, strain DRC39, OD650, 24 h (AID 1178); settings: higher = more signal, called active from +8 up or from −8 down;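 further: growth measured as culture turbidity by optical density at 650 nm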
[8] = E. coli acrAB mutant growth effects, primary screen, E. coli filamentation inducers, strain DRC39, OD650, 48 h (AID 1179);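 further: screen aims at cell division blockers that make cells filament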; settings: E. coli DRC39 delta-acrAB growth, higher = more signal, called active from +8 up or from −8 down
[9] = RPMI8226 myeloma cell viability, profiling panel, resazurin fluorescence, basal, 24 h, PK04 Diversity Set (AID 1180); settings: higher = more signal;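 further: RPMI8826 multiple myeloma cell line at 5000 cells per well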
[10] = target: E3 ubiquitin-protein ligase XIAP (Homo sapiens) (UniProt P98170); assay: XIAP binders, primary screen, biophysical, small-molecule microarray, fluorescence 635 nm (AID 1181); settings: small-molecule microarray binding, higher = more signal;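 further: score merges 667 nm emission and signal to noise over triplicate slides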
[11] = tested on: XIP peptide (Xip251-270) binding; assay: small-molecule binders of XIP peptide, primary screen, biochemical, small-molecule microarray, fluorescence 635/667 nm, 0.1 µg/mL protein (AID 1182); settings: fluorescent protein binding, 635 nm, higher = more signal, called active from +8 up or from −8 down
XIP peptide (Xip251-270) = assay: small-molecule binders of XIP peptide, primary screen, biochemical, small-molecule microarray, fluorescence 635/667 nm, 0.5 µg/mL protein (AID 1183); settings: small-molecule microarray binding, fluorescence 635 nm; higher = more signal
[12] = Plasmodium falciparum growth inhibition, primary screen, strain 3D7, DAPI fluorescence, 100 nL (AID 1184);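 further: parasites grown inside human red blood cells in medium with human serum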; settings: P. falciparum 3D7 growth, 3 d, higher = more signal
[13] = target: Homeobox protein Hox-A13 (Mus musculus) (UniProt Q62424); assay: inhibitors of HoxA13-DNA binding, primary screen, biochemical, fluorescence polarization, labeled oligonucleotide (AID 1185); settings: 15 min, higher = more signal, called active from +8 up or from −8 down
Chain of Homeobox protein Hox-A13 (Mus musculus) (Q62424 whole entry, looked up): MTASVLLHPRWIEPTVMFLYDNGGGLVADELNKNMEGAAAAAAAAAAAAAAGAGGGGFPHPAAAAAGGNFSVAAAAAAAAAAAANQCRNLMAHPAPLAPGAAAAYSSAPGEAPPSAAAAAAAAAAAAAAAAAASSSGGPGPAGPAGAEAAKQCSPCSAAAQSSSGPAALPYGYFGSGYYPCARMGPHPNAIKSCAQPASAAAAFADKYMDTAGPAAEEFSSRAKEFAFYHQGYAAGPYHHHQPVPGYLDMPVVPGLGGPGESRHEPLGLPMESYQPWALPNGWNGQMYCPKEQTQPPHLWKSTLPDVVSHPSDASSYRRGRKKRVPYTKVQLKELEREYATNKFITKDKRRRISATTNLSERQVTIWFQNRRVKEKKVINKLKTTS

Chain of E3 ubiquitin-protein ligase XIAP (Homo sapiens) (P98170 whole entry, looked up): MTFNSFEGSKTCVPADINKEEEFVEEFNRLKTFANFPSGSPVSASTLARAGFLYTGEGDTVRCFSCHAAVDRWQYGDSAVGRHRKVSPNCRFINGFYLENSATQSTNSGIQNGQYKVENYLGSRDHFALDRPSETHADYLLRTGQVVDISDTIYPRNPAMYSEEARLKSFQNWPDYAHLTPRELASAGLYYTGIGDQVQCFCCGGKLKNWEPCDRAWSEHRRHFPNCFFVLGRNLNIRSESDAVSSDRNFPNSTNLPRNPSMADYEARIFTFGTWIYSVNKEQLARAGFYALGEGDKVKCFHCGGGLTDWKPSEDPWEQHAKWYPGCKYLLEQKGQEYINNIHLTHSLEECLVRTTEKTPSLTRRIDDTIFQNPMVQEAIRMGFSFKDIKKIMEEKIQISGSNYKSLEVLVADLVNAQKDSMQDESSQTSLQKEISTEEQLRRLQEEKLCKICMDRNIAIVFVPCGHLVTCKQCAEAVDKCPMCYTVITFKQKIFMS
Chain of Dihydroorotate dehydrogenase (quinone), mitochondrial (Plasmodium falciparum (isolate 3D7)) (Q08210 whole entry, looked up): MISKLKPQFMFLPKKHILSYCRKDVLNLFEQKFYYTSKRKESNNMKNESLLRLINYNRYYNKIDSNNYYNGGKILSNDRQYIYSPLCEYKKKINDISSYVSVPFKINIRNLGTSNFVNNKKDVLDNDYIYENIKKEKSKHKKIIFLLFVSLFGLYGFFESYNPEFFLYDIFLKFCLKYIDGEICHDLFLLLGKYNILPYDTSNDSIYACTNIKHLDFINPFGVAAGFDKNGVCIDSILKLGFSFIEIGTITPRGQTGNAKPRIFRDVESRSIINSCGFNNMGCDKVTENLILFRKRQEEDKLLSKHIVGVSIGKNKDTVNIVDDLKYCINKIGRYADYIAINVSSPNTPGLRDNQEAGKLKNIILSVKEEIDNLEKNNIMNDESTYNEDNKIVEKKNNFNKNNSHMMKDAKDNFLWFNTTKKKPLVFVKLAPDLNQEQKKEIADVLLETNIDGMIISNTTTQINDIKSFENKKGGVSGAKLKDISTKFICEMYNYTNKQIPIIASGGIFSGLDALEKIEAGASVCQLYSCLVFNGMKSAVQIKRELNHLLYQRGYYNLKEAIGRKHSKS

Row | SMILES | z-score [1] | z-score [2] | z-score [3] | composite z-score [4] | z-score [5] | z-score [6] | z-score [7] | z-score [8] | z-score [9] | composite z-score [10] | composite z-score [11] | composite z-score (XIP peptide (Xip251-270)) | z-score [12] | z-score [13]
1 | COC(=O)[C@H](C)NC(=O)CCC1CC(OC(=O)NCc2cccc3ccccc23)CC2(CCCC(COC(=O)NCCc3ccc(Cl)cc3)O2)O1 (stereo not given in full) | 0.788 | -0.0765 (inactive) | 0.319 (inactive) | -0.473 (inactive) | -0.61 (inactive) | -0.425 (inactive) | -0.0798 (inactive) | 0.687 (inactive) | 0.413 | -0.0718 | -0.0057 (inactive) | 0.204 | -1.79 | -1.77 (inactive)
2 | CCN1C(=O)[C@H]2[C@H]3[C@H](O)C=CC(=O)[C@@H]3CC[C@H]2C1=O | 0.384 | -0.067 (inactive) | 0.442 (inactive) | -0.28 (inactive) | -0.519 (inactive) | 0.197 (inactive) | 0.484 (inactive) | 0.205 (inactive) | -0.194 | -0.133 | -0.638 (inactive) | -0.0737 | 1.02 | 0.116 (inactive)
3 | COC(=O)C1=C(C)N(Cc2ccccc2)[C@]23O[C@](C(=O)OC)(C(=O)N2[C@@H]1c1ccccc1)[C@H]1CCOC(=O)[C@H]13 | 0.338 | 0.424 (inactive) | 0.444 (inactive) | 1.01 (inactive) | -0.765 (inactive) | 1.55 (inactive) | 0.0676 (inactive) | -0.164 (inactive) | 0.732 | 0.0896 | 0.303 (inactive) | -0.202 | -0.303 | -4.7 (inactive)
4 | COC(=O)[C@H](C)NC(=O)CCC1CC(OC(=O)NCc2cccc3ccccc23)CC2(CCCC(COC(=O)NCC3CCCCC3)O2)O1 (stereo not given in full) | 1.14 | -0.201 (inactive) | 0.486 (inactive) | -0.533 (inactive) | -0.127 (inactive) | 0.617 (inactive) | 0.0476 (inactive) | -0.399 (inactive) | 1.23 | -0.02 | 0.0034 (inactive) | 0.689 | -1.96 | -2.34 (inactive)
5 | CCOC(=O)[C@H](CC(C)C)NC(=O)CCC1CC(OC(=O)NCCc2ccc(F)cc2)CC2(CCCC(COC(=O)NCc3ccccc3)O2)O1 (stereo not given in full) | -0.816 | -0.849 (inactive) | 0.409 (inactive) | -2.24 (inactive) | -0.613 (inactive) | -0.0385 (inactive) | -0.221 (inactive) | -0.565 (inactive) | 0.185 | -0.0333 | 0.137 (inactive) | 0.461 | -2.06 | -7.01 (inactive)
6 | CCOC(=O)NN=C1C[C@@H](O)[C@@H](O)[C@@H]2[C@@H]3C(=O)N(C[C@@H]4CCCO4)C(=O)[C@@H]3CC[C@@H]12 | 0.208 | 0.623 (inactive) | -0.307 (inactive) | -0.851 (inactive) | -0.674 (inactive) | 0.664 (inactive) | 0.914 (inactive) | 1.4 (inactive) | 0.0557 | 0.0432 | 0.0985 (inactive) | -0.0422 | 0.839 | 0.513 (inactive)
7 | COC(=O)[C@H](C)NC(=O)CCC1CC(OC(=O)NCCc2ccc(F)cc2)CC2(CCCC(COC(=O)NCC(c3ccccc3)c3ccccc3)O2)O1 (stereo not given in full) | 0.725 | 0.718 (inactive) | 0.476 (inactive) | -0.216 (inactive) | 0.0251 (inactive) | 1.31 (inactive) | 1.06 (inactive) | 0.706 (inactive) | 0.809 | -0.323 | 0.477 (inactive) | 0.577 | -1.32 | -4.47 (inactive)
8 | CC(=O)C[C@H](O)[C@@H](NC(=O)OC(C)(C)C)C(C)C | -0.519 | -1.33 (inactive) | 0.481 (inactive) | -3.13 (inactive) | 0.0494 (inactive) | -0.407 (inactive) | -1.86 (inactive) | -1.1 (inactive) | -0.228 | -0.195 | -0.0306 (inactive) | -0.161 | -1.24 | 0.787 (inactive)
9 | O=C1[C@H]2[C@H]3[C@H](O)[C@H](O)CC(=NO[C@@H]4O[C@H](CO)[C@@H](O)[C@H](O)[C@H]4O)[C@@H]3CC[C@H]2C(=O)N1c1ccc(F)cc1F | 0.662 | -0.767 (inactive) | 0.412 (inactive) | -1.39 (inactive) | -0.118 (inactive) | -0.815 (inactive) | 0.789 (inactive) | 0.391 (inactive) | 0.741 | -0.313 | 0.34 (inactive) | 0.225 | 0.531 | 0.036 (inactive)
10 | O=C1[C@H]2[C@H]3[C@H](O)[C@H](O)CC(=NO[C@@H]4O[C@H](CO)[C@@H](O)[C@H](O)[C@H]4O)[C@@H]3CC[C@H]2C(=O)N1Cc1ccccc1 | 1.04 | -0.391 (inactive) | 0.0897 (inactive) | 0.261 (inactive) | 0.565 (inactive) | -0.497 (inactive) | 0.405 (inactive) | 1.21 (inactive) | -0.145 | 0.0689 | 0.0711 (inactive) | 0.216 | -0.165 | 0.638 (inactive)
11 | CCc1cc2c(nc1CC)CCN(CCC(C)=NOC[C@@H](O)[C@H]1O[C@@H]3OC(C)(C)O[C@@H]3[C@H]1O)C2 | -0.595 | 0.0824 (inactive) | -0.244 (inactive) | -0.439 (inactive) | 0.535 (inactive) | -0.752 (inactive) | 0.548 (inactive) | -0.953 (inactive) | -0.269 | -0.365 | 0.221 (inactive) | 0.267 | 0.204 | -5.4 (inactive)
12 | CC(=O)O[C@H]1C2=C(C(=O)[C@@H]3O[C@@H]31)[C@H]1C(C)O[C@@H]2[C@@]23C(=O)[C@@H]4O[C@@H]4[C@@H](O)C2=CO[C@H](C)[C@@H]13 (stereo not given in full) | 0.0072 | 0.174 (inactive) | -1.01 (inactive) | -0.0495 (inactive) | -0.0812 (inactive) | -0.2 (inactive) | 0.223 (inactive) | 0.186 (inactive) | -1.12 | -0.0454 | -0.179 (inactive) | -0.697 | -0.771 | -0.465 (inactive)
13 | COc1ccc(O[C@H]2C=C[C@@H](c3ccccc3)O[C@@H]2COC(=O)CCC(C)=NOCC[C@@H]2C=C[C@H](OC(C)=O)[C@@H](COC(C)=O)O2)cc1 | 0.453 | 1.51 (inactive) | 0.595 (inactive) | -0.64 (inactive) | -0.455 (inactive) | 0.893 (inactive) | 0.265 (inactive) | -0.0862 (inactive) | 0.485 | 0.388 | 0.543 (inactive) | 0.0553 | -0.703 | -4.08 (inactive)
14 | CC(=O)OC[C@H]1O[C@H](CCON=C(C)CCC(=O)OC[C@H]2O[C@H](C#Cc3ccccc3)C=C[C@@H]2Oc2ccc(C)cc2)C=C[C@@H]1OC(C)=O | -0.508 | 0.511 (inactive) | -0.795 (inactive) | -0.84 (inactive) | 0.405 (inactive) | 0.661 (inactive) | 0.674 (inactive) | 0.59 (inactive) | -0.31 | -0.241 | -0.365 (inactive) | 0.0804 | 0.724 | -2.62 (inactive)
15 | Cc1ccc(S(=O)(=O)N[C@@H]2COC(=O)[C@H](C)COC(=O)CC=C[C@H]2C)cc1 | 0.285 | 0.773 (inactive) | 0.222 (inactive) | 0.576 (inactive) | -0.601 (inactive) | 1.3 (inactive) | -0.0401 (inactive) | -1.2 (inactive) | 0.242 | -0.13 | -0.396 (inactive) | -0.152 | -0.18 | -0.424 (inactive)
16 | CC(CCN1CCc2nc(-c3ccccc3)c(-c3ccccc3)cc2C1)=NOC[C@@H](C)[C@H](OCc1ccccc1)C(C)C | -1.12 | -2.01 (inactive) | 0.504 (inactive) | 0.928 (inactive) | -0.315 (inactive) | 0.0117 (inactive) | -1.23 (inactive) | -0.936 (inactive) | 0.64 | -0.04 | 2.56 (inactive) | -0.445 | -0.784 | -0.978 (inactive)
17 | Cc1cc2c(nc1C)CCCN2CC(C)ON=C1[C@H]2CCn3c(=O)n(-c4ccccc4)c(=O)n3[C@H]2[C@H](O)[C@@H]2O[C@H]12 (stereo not given in full) | -0.942 | -0.286 (inactive) | -0.222 (inactive) | -0.153 (inactive) | 0.381 (inactive) | -0.488 (inactive) | -1.05 (inactive) | -1.98 (inactive) | -0.745 | 0.0483 | 0.117 (inactive) | 0.32 | 0.0318 | -8.15 (active)
18 | O=C(NN=C1C[C@@H](O)[C@@H](O)[C@@H]2[C@@H]3C(=O)N(c4cccc(Oc5ccccc5)c4)C(=O)[C@@H]3CC[C@H]12)OCc1ccccc1 | 0.615 | -0.841 (inactive) | -0.0525 (inactive) | 0.294 (inactive) | -0.708 (inactive) | -0.474 (inactive) | 0.578 (inactive) | 0.514 (inactive) | 0.49 | -0.141 | -0.132 (inactive) | 0.0323 | -1.43 | -3.8 (inactive)
19 | COC(=O)CC=C[C@@H](C)[C@@H](C=NO[C@H](C)c1cn([C@@H]2COC[C@H]2O)nn1)OC | -0.879 | -0.435 (inactive) | -0.179 (inactive) | -0.295 (inactive) | 0.666 (inactive) | 0.0782 (inactive) | 0.773 (inactive) | 0.878 (inactive) | -0.359 | -0.0206 | -0.107 (inactive) | 0.446 | 0.354 | 0.0624 (inactive)
20 | O=C1C[C@@H](O)[C@@H](O)[C@@H]2[C@@H]3C(=O)N(Cc4ccc5c(c4)OCO5)C(=O)[C@@H]3CC[C@@H]12 | 0.227 | 0.189 (inactive) | -0.0728 (inactive) | 0.745 (inactive) | -0.131 (inactive) | 0.258 (inactive) | 0.0081 (inactive) | 0.0272 (inactive) | -0.707 | 0.0908 | 0.0648 (inactive) | 0.353 | -0.522 | -0.682 (inactive)
